Measured values: PubChem BioAssay (EPA / NIEHS)
Inconclusive results are not listed. Calls of active or inactive are those of the source. Rule for the calls, unless noted: active = hit-call score of the fitted dose curve at least 0.9, where 1 is the maximum; inactive = score below 0.9.

How the values were obtained:
[1] = system: Brachyury (BRA) Protein Expression, Deisenroth Lab, TBXT (gene 6862); test: CCTE_Deisenroth_DEVTOX-GLR_legacy_Bra: (Legacy) CCTE's DevTox GLR-Endo Assay Evaluation of Brachyury (BRA) Protein Expression, Deisenroth Lab (AID 2284329)
Procedure, shortened: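 Human pluripotent RUES2-GLR line was exposed twice during 48 h differentiation to a 10-point series, 1 nM - 200 uM. Fraction of Bra-positive cells was scored by imaging against pluripotent baseline and fitted after 0.2% DMSO subtraction.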

[2] = CCTE_Deisenroth_DEVTOX-GLR_legacy_CellCount: (Legacy) Viability Assessment in CCTE's DevTox GLR-Endo Assay, Deisenroth Lab (AID 2284331); conditions: actives raise or lower the signal
Procedure, shortened: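 Viability is taken from imaged nuclei counts in fixed RUES2-GLR cultures after 48 h of differentiation under two 24 h-spaced chemical exposures, 10 concentrations from 1 nM to 200 uM, gain or loss versus DMSO baseline.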

[3] = system: SRY-box transcription factor 2 (SOX2) Protein Expression, Deisenroth Lab, SOX2 (gene 6657); test: CCTE_Deisenroth_DEVTOX-GLR_legacy_Sox2: (Legacy) CCTE's DevTox GLR-Endo Assay Evaluation of SRY-box transcription factor 2 (SOX2) Protein Expression, Deisenroth Lab (AID 2284346)
Procedure, shortened: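 hPSC RUES2-GLR, 384-well; 24 h seed → 48 h endoderm differentiation, 2 doses q24h, 1 nM–200 uM. Fix, nuclear dye, 5 fields/well. Sox2+ cells/cell count; cell positive if >5x BMAD over endoderm ctrl; gain direction vs DMSO.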

[4] = system: SRY-box transcription factor 2 (SOX2) Protein Expression, Deisenroth Lab, SOX2 (gene 6657); test: CCTE_Deisenroth_DEVTOX-GLR_Endo_SOX2: CCTE's DevTox GLR-Endo Assay Evaluation of SRY-box transcription factor 2 (SOX2) Protein Expression, Deisenroth Lab (AID 2284412; active = hit-call score of the fitted dose curve at least 0.9, where 1 is the maximum)
Procedure, shortened: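 RUES2-GLR human pluripotent cells were seeded 24 h, then differentiated 48 h with two chemical exposures 24 h apart. Cells were fixed, nuclei stained and imaged by high-content microscopy. Endpoint is %SOX2+ cells over cell count, minus 0.2% DMSO control; 10-point series 1 nM–200 uM.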

[5] = system: Brachyury (BRA) Protein Expression, TBXT (gene 6862); test: CCTE_Deisenroth_DEVTOX-GLR_Endo_BRA: CCTE's DevTox GLR-Endo Assay Evaluation of Brachyury (BRA) Protein Expression, Deisenroth Lab (AID 2284417)
Procedure, shortened: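 Read-out: BRA+ cell count divided by total cell count by high-content imaging (5 fields per well), expressed relative to 0.2% DMSO solvent control. RUES2-GLR cells dosed twice over a 48 h differentiation; concentrations 1 nM - 200 uM.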

[6] = CCTE_Deisenroth_DEVTOX-GLR_Endo_CellCount: Viability Assessment in CCTE's DevTox GLR-Endo Assay, Deisenroth Lab (AID 2284420)
Procedure, shortened: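 RUES2-GLR pluripotent cells seeded 24 h, then differentiated 48 h in defined media with two chemical exposures 24 h apart. Nuclei counted by high-content imaging; 10-point 1 nM–200 uM series; percent change versus 0.2% DMSO.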

[7] = system: SRY-box transcription factor 17 (SOX17) Protein Expression, Deisenroth Lab, SOX17 (gene 64321); test: CCTE_Deisenroth_DEVTOX-GLR_Pluri_SOX17: CCTE's DevTox GLR-Pluri Assay Evaluation of SRY-box transcription factor 17 (SOX17) Protein Expression, Deisenroth Lab (AID 2284427; active = hit-call score of the fitted dose curve at least 0.9, where 1 is the maximum)
Procedure, shortened: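 RUES2-GLR pluripotent cells were induced toward endoderm over 48 h and received two compound doses 24 h apart, in a 10-point series from 1 nM to 200 uM. The percentage of SOX17+ cells among total cells was measured by high-content imaging and reported minus the 0.2% DMSO control.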

[8] = CCTE_Harrill_HTTr_CellCount_MCF7: CCTE's Cell Proliferation Assessment for the High-Throughput Transcriptomics (HTTr) Platform, Harrill Lab (AID 2284012; active = hit-call score of the fitted dose curve at least 0.9, where 1 is the maximum;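 note: cells exposed to compound for six hours; intended direction is loss of nuclei count meaning fewer cells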)
Procedure, shortened: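 MCF7 cells exposed 6 hours to an eight-point dilution series; Hoechst-stained nuclei counted by high-content imaging. Bidirectional curve fitting against DMSO baseline.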

[9] = CCTE_Shafer_MEA_dev_firing_rate_mean: CCTE's Neural Network Formation Assay for Mean Firing Rate, Shafer Lab (AID 2284031);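 for AC50: curve fitted for loss of firing so AC50 reflects decreased mean firing rate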
Procedure, shortened: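 Primary rat cortical neurons on 48-well MEA plates, exposed from plating day 0 with dosing renewed on DIV 5 and 9. Mean well firing rate over active electrodes, recorded days 5, 7, 9, 12, summarised as trapezoidal AUC.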

[10] = CCTE_Shafer_MEA_dev_per_burst_spike_percent: CCTE's Neural Network Formation Assay for Percent of Spikes in a Burst, Shafer Lab (AID 2284032);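 for AC50: fitted as a decrease in burst spike percentage below DMSO baseline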
Procedure, shortened: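 Rat primary cortical neurons on 16-electrode MEA wells, dosed from plating day 0 for 12 days with renewal on DIV 5 and 9; spikes-in-bursts percentage averaged over bursting electrodes, collapsed as AUC across days 5, 7, 9, 12; loss direction versus DMSO.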

[11] = CCTE_Shafer_MEA_dev_active_electrodes_number: CCTE's Neural Network Formation Assay for Number of Active Electrodes, Shafer Lab (AID 2284040; active = hit-call score of the fitted dose curve at least 0.9, where 1 is the maximum;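 for AC50: potency for loss of active electrodes versus DMSO so lower counts are hits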)
Procedure, shortened: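 Primary rat cortical neurons on 16-electrode MEA wells, exposed from day 0 through day 12 with compound renewed at DIV 5 and 9 feeds. Active electrodes (mean firing ≥5 spikes/min) counted at DIV 5, 7, 9, 12; trapezoidal AUC across days, loss-of-signal versus DMSO.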

[12] = CCTE_Shafer_MEA_dev_bursting_electrodes_number: CCTE's Neural Network Formation Assay for Number of Bursting Electrodes, Shafer Lab (AID 2284043; active = hit-call score of the fitted dose curve at least 0.9, where 1 is the maximum;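 for AC50: potency is for loss of bursting electrodes relative to DMSO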)
Procedure, shortened: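 Read-out is the per-well number of electrodes bursting at least once every 2 minutes, recorded on days 5, 7, 9 and 12 and collapsed by trapezoidal area under the curve. Cultures were primary rat cortical neurons on MEA plates, treated continuously from plating.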

[13] = CCTE_Shafer_MEA_dev_per_burst_interspike_interval: CCTE's Neural Network Formation Assay for Burst Interspike Interval, Shafer Lab (AID 2284044);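 note: mean spike spacing inside bursts as AUC over recordings on days 5 7 9 12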;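 for AC50: potency for a decrease of within-burst interspike interval below DMSO level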
Procedure, shortened: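 Primary rat cortical neurons on 48-well MEA plates, exposed from day 0 through day 12, treatment renewed at DIV 5 and 9. Within-burst interspike interval recorded days 5, 7, 9, 12, well-averaged, summarised as AUC; negative fit versus DMSO.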

[14] = CCTE_Shafer_MEA_dev_burst_duration_mean: CCTE's Neural Network Formation Assay for Mean Burst Duration, Shafer Lab (AID 2284045);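 for AC50: curve fitted for loss meaning shorter burst duration than DMSO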
Procedure, shortened: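 Read-out: average first-to-last-spike interval within single-electrode bursts, averaged over bursting electrodes per well, then summarised as area under the curve across days 5, 7, 9 and 12. Developing rat cortical networks were exposed from day 0.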

[15] = CCTE_Shafer_MEA_dev_interburst_interval_mean: CCTE's Neural Network Formation Assay for Mean Interburst Interval, Shafer Lab (AID 2284046);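 note: well-mean interburst interval of bursting electrodes as AUC over four recording days; curve fitted for decrease in interburst interval relative to DMSO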
Procedure, shortened: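 Developing rat cortical networks on 48-well MEAs receive compound from the day of plating. Burst intervals from each active electrode are averaged per well, and AUC over the recording days is fitted in the negative direction against DMSO.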

[16] = CCTE_Shafer_MEA_dev_network_spike_number: CCTE's Neural Network Formation Assay for Number of Network Spikes, Shafer Lab (AID 2284048);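 note: synchronized bursts across electrodes counted on days 5 7 9 12 and integrated as AUC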;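 for AC50: fit as a loss of signal meaning fewer network spikes than DMSO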
Procedure, shortened: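 Developing networks of primary rat cortical neurons are treated over 12 days starting at plating, with media and compound fully replaced on DIV 5 and 9. Network spike counts from four recording days are integrated as trapezoidal AUC.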

[17] = CCTE_Shafer_MEA_dev_network_spike_peak: CCTE's Neural Network Formation Assay for Mean Number of Electrodes in Network Spike, Shafer Lab (AID 2284049);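 for AC50: fitted for loss of signal meaning fewer electrodes in network spikes than DMSO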
Procedure, shortened: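 Rat cortical primary culture, 1.5 x 10^5 cells/well, 48-well MEA (16 electrodes/well). Dosing day 0 through DIV 12, full media/compound exchange DIV 5, 9. AxIS adaptive spike detection; AUC over days 5/7/9/12; loss-of-signal vs DMSO.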

[18] = CCTE_Shafer_MEA_dev_spike_duration_mean: CCTE's Neural Network Formation Assay for Mean Spike Duration, Shafer Lab (AID 2284051);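 note: mean network spike duration pooled as area under curve over DIV 5 to 12 recordings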;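 for AC50: potency for a decrease in mean network spike duration versus DMSO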
Procedure, shortened: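 Readout is the average length of network spikes, clustered firing across electrodes, summed over DIV 5, 7, 9 and 12 as area under the curve. Neurons from rat cortex developed networks on MEA plates under continuous 12-day exposure.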

Measured: AC50

COc1cc2ncnc(Nc3ccc(F)c(Cl)c3)c2cc1OCCCN1CCOCC1
inactive: [7]
active: [1] 8.42 µM | [2] 6.58 µM | [3] 5.86 µM | [4] 10.9 µM | [5] 10.8 µM | [6] 6.57 µM

C1=CCC(c2ccccc2)CC1 (stereo not drawn)
inactive: [8]

CN(C)CCOC(=O)COc1ccc(Cl)cc1
inactive: [8]

CC(=O)NCCCS(=O)(=O)O
inactive: [8]

CCCCC(=O)O[C@]1(C(=O)CO)[C@@H](C)C[C@H]2[C@@H]3CCC4=CC(=O)C=C[C@]4(C)[C@@]3(F)[C@@H](O)C[C@@]21C
inactive: [8]

Cc1c(O)cccc1C(=O)N[C@@H](CSc1ccccc1)[C@H](O)CN1C[C@H]2CCCC[C@H]2C[C@H]1C(=O)NC(C)(C)C
active: [9] 0.438 µM | [10] 1.43 µM | [11] 0.953 µM | [12] 0.819 µM | [13] 0.473 µM | [14] 0.311 µM | [15] 1.51 µM | [16] 1.56 µM | [17] 1.26 µM | [18] 0.559 µM

CC1(C)S[C@@H]2[C@H](NC(=O)[C@H](N)c3ccc(O)cc3)C(=O)N2[C@H]1C(=O)O
inactive: [9] | [10] | [11] | [12] | [13] | [14] | [15] | [16] | [17] | [18]

CNC(=O)c1cc(Oc2ccc(NC(=O)Nc3ccc(Cl)c(C(F)(F)F)c3)cc2)ccn1
active: [1] 0.815 µM | [2] 1.11 µM | [3] 1.5 µM | [4] 1.45 µM | [5] 4.31 µM | [6] 1.08 µM | [7] 20.9 µM

COc1cc2c(Nc3ccc(Br)cc3F)ncnc2cc1OCC1CCN(C)CC1
active: [1] 8.49 µM | [2] 4.51 µM | [3] 7.85 µM | [4] 8.62 µM | [5] 6.72 µM | [6] 4.46 µM

CCOC(=O)n1ccn(C)c1=S
inactive: [8]

O=C1Cc2cc(CCN3CCN(c4nsc5ccccc45)CC3)c(Cl)cc2N1
active: [1] 3.94 µM | [2] 3.31 µM | [3] 4.3 µM | [4] 6.29 µM | [5] 4.78 µM | [6] 3.31 µM
inactive: [7]

Clc1cccc(Cl)c1NC1=NCCN1
inactive: [8]
